Test results from ChEMBL document CHEMBL4513216, “Probing the Open Global Health Chemical Diversity Library for Multistage-Active Starting Points for Next-Generation Antimalarials” (ACS Infect Dis, 2020).
Hit rate of the full screen: of about 68,000 compounds, about 2,700 (4%) showed an effect of 50% or more. The full list was thinned out, with strong results kept by preference.

system: Plasmodium berghei; assay: Screen against P. berghei liver stage (PbLuc), transformed with Luciferase, at 2uM; type: functional, HepG2; conditions: tested at 2 uM

Compound | INHIBITION [%]
Cc1ccc(CN2C[C@@H](OCc3csc(C)n3)[C@H]3COC[C@H]32)s1 | 9.36
Fc1cc(CNCc2ccc3c(c2)CCO3)ccc1N1CCOCC1 | -10.05
CN(C)C(=O)CN1C[C@H]2CN(Cc3cccc(F)c3)C(=O)[C@H]2C1 | 53.98
CC(c1ccncc1)N(C)S(C)(=O)=O (stereo not drawn) | -22.2
CC(=O)N1CCCC1c1cc(N2CCN(CC3CC3)CC2)cc(C)n1 (stereo not drawn) | 6.89
Cc1cnccc1CN(C)Cc1c[nH]nc1-c1ccc(F)cc1F | 51.39
CC(=O)NC(C)(C)c1noc(C2(C#N)CCCCC2)n1 | 22.41
N#Cc1c(N)nc2c(c1-c1c[nH]nc1C1CCCCC1)COCC2 | -64.94
Cc1ccc(CN(CCCn2ccnc2)Cc2cccs2)s1 | 32.53
COCCc1ncc(CN2C[C@@H](C(=O)O)[C@H](C(C)C)C2)cn1 | -59.6
COc1ccc(C(C)CCNC2CCN(c3ccccn3)CC2)cc1 (stereo not drawn) | 3.2
COC1CCN(CCNc2ncc(Br)cc2C)CC1 | -4.26
CC[C@@H]1N(Cc2ccco2)CCC[C@]12CCC(=O)N2C | 53.46
Cc1ccc2nc(C)c(C)c(C(=O)NCCCn3ccnn3)c2c1 | 56.21
COC1CCN(C(=O)Cn2ncc(N3CCCCC3)cc2=O)C1 (stereo not drawn) | 11.69
CN1CC(=O)N(c2cnn(C)c2)CC12CCN(Cc1ccccc1)C2 (stereo not drawn) | 15.96
CCN1CCN(C(=O)NCc2cc[nH]n2)CC1 | 56.02
Cc1ccc(-c2nc(CN3CCC(C(=O)N(C)C)CC3)cs2)o1 | 27.91
CCc1ccc(C(=O)N2CCCC2c2nnc3n2CCCCC3)o1 (stereo not drawn) | 17.33
COCc1cc(N2CCc3onc(-c4cccc(OC)c4)c3C2)ncn1 | 5.28
Cc1nc2ccccc2nc1CN1CCCCC1Cn1cncn1 (stereo not drawn) | 12.74
COCCNc1nc2c(c(NCCc3cccs3)n1)CCNCC2 | -15.37

Compound | INHIBITION [%]
CCCn1nc2c(cc1=O)CN(Cc1cc(C)no1)CC2 | 62
Cc1ccc(CC(=O)N2CCC(Nc3cccnn3)CC2)s1 | 50.75
O=C(NCCCN1CCOCC1)c1ccn(COc2ccc(Br)cc2)n1 | 12.84
CCOc1ccccc1C(=O)N(C)C(C)c1ccc(S(C)(=O)=O)cc1 (stereo not drawn) | 91.01
CCC(C)N1CCC2(CC1)CN(c1cncnc1)C(=O)CO2 (stereo not drawn) | 51.55
CC1(C)CN(C(=O)c2occc2COc2cccc(C#N)c2)CCO1 | -0.41
CS(=O)(=O)CCN1CCC(Nc2c(Cl)cccc2C#N)CC1 | -23.01
CN(C)S(=O)(=O)N1CC[C@]2(C[C@H](OCc3ccncc3)CO2)C1 | 9.65
CC(O)CCn1ccc2[nH]c(=O)c(C#N)cc2c1=O (stereo not drawn) | 44.41
CC(C)c1ccc(OCC(=O)NS(=O)(=O)c2cccnc2)cc1 | -1.85
Cc1sc(-c2ccco2)nc1C(=O)N(CC(N)=O)C1CCCC1 | 61.82
CCCc1ccc(C(=O)N2CCn3c(nnc3C(C)C)C2)cc1 | 15.08
CC(=O)N1CCC2(CC1)CN(C(=O)c1ccc3c(c1)OCO3)C2 | 37.54
COC(=O)C1CCCCN1C(=O)c1ccc(N(C)C)cc1F (stereo not drawn) | 36.67
CCc1ncncc1C(=O)NCCNS(=O)(=O)c1ccc(C)cc1 | -41.64
Cc1nccc(C(=O)NC(CN2CCCC2=O)c2ccccc2)n1 (stereo not drawn) | -45.82
O=C(NCCCn1nc2ccccn2c1=O)NC(C1CC1)C1CC1 | -35.46
COCC(=O)N1CCCC1c1cccc(Nc2ncc(C)s2)n1 (stereo not drawn) | 44.48
CS(=O)(=O)CCC(=O)Nc1ccsc1 | 10.22
CCCNC(=O)NCc1cccnc1OC | 56.12
O=C(O)c1cccnc1N1CCN(Cc2ccc(F)cc2)C(CCO)C1 (stereo not drawn) | 78.43
O=C(N[C@@H]1CCC[C@@H](N2CCOCC2)[C@@H]1O)c1cc2ccccc2[nH]1 | 8.26

Compound | INHIBITION [%]
CN(Cc1cccnc1)C[C@@H]1OC[C@H]2CN(Cc3ccoc3)CC[C@H]21 | 55.7
Cc1cc(=O)[nH]c(NCCNC(=O)c2ccccc2N2CCCC2)n1 | 41.14
CC(=O)NC(Cc1c[nH]c2cc(F)ccc12)C(=O)Nc1cnn(C)c1 (stereo not drawn) | 11.32
FC1(F)CCN(Cc2ccccn2)CC12CCN(c1cccnc1)C2 (stereo not drawn) | 2.07
COc1ccc(CN2CCn3cc(CN4CCCCC4)nc3C2)cc1 | -5.87
COc1ccccc1OCC(=O)NCC(O)(c1ccccc1)C1CC1 (stereo not drawn) | 22.75
CC(NC(=O)Cc1cccs1)(C(N)=O)c1cccc(Cl)c1 (stereo not drawn) | -18.59
N#Cc1c(Cl)nsc1N1CCN(CC2CCCCC2)CC1 | 29.89
Cc1cnc(CN(C)C2CCN(CC(=O)Nc3c(C)n[nH]c3C)C2)o1 (stereo not drawn) | 36.65
Cc1nn2cc(CCNC(=O)c3cc(C(C)C)nn3C)nc2s1 | -8.8
CNc1cc(C2CCCN2Cc2ccc(OCC(=O)O)cc2)ccn1 (stereo not drawn) | 29.06
CCC[C@H]1CN(C(=O)CCn2ccccc2=O)C[C@@H]1NS(C)(=O)=O | 25.9
Cc1cc(C[S+]([O-])CC(=O)NCC(C)C)no1 (stereo not drawn) | -10.66
Cc1ccc(NC2CCN(C(=O)c3sccc3C3CC3)CC2)nn1 | 3.38
O=C(Nc1c(N2CCCC2)cccc1N1CCCC1)c1ccccn1 | 32.26
CS(=O)(=O)N1CCCCC12CCCN(Cc1nccs1)C2 (stereo not drawn) | -14.74
CC(=O)N1CC[C@@H]2CN(Cc3ccncc3)S(=O)(=O)[C@@H]2CC1 | -66.17
Cc1cc(C[S+]([O-])CC(=O)Nc2c(C)cccc2C)no1 (stereo not drawn) | 51.21
CC(Cn1cc(Br)cn1)C(=O)Nc1ccc(C(N)=O)cc1 (stereo not drawn) | -34.79
CC(C)C(=O)N1CCCC1C(=O)Nc1ccc(F)c(F)c1 (stereo not drawn) | 55.29
Cc1ccc(N2CCCC(N(C)Cc3cc(C)no3)C2)nn1 (stereo not drawn) | 75.47
CCN(CC)[C@@H]1CN(Cc2nccn2C)[C@@H]2CCCO[C@H]12 | -3.53

Compound | INHIBITION [%]
COCCN(Cc1nccs1)C(=O)c1cc(-c2ccc(C)s2)n[nH]1 | 31.51
COc1ccc(F)cc1C(=O)N(C)[C@@H]1CC[C@@H](O)[C@@H]1O | 16.87
COc1ccccc1S(=O)(=O)N1CCC(Oc2cccnn2)CC1 | 33.61
CC(C)NC(=O)NCCCc1cccc(F)c1 | 78.96
CC(C)C(CNC(=O)CCn1cncn1)N1CCc2ccccc2C1 (stereo not drawn) | 16.98
O=C(N[C@]12CC1CN(C(=O)c1ccco1)C2)c1ccco1 (stereo partly drawn) | -50.87
Cc1cccc(C(=O)N2CCCCC2c2ccc(CN(C)C)cc2)n1 (stereo not drawn) | -32.59
CCc1ccc(C(=O)Nc2cccc(CN3CCCC3C(N)=O)c2)cc1 (stereo not drawn) | 10.61
NC(=O)C1CN(C(=O)NCC2(c3ccc(F)cc3)CCC2)CCO1 (stereo not drawn) | -14.79
CNC(=O)C(C)(C)N1CCC[C@H]1C(=O)NC(C)(C)C | 30.4
COc1ccc(NC(C)c2ccc(C#N)cc2)cc1N1CCCC1=O (stereo not drawn) | -50.8
Cc1ccc(CN2CC[C@@H]3[C@@H]2CCN3C(=O)Cc2cccs2)o1 | -45.36
N#Cc1ccc(N2CCCN(CCCn3cncn3)CC2)cc1 | -27.36
Cc1nnc(NC(=O)NCCN(C(=O)OC(C)(C)C)C2CC2)s1 | -25.33
O=C(c1ccncc1)N1CCCn2c(CN3CCCC3)nnc2C1 | 23.14
N#Cc1cccnc1N1CCCN(C(=O)CCc2cccs2)CC1 | 10.1
CNc1cccc(C2CCCN(C(=O)c3cccnc3)C2)n1 (stereo not drawn) | -23.48
CN1CCN(C[C@@H]2CN(C(=O)NCC3CCCCC3)C[C@@H]2CO)CC1 | -26.04
CCS(=O)(=O)c1ncc(CN(C)C)n1Cc1ccccc1 | -2.93
Cc1ncc(CN2CCOC(c3ccc(-c4ccccc4F)cn3)C2)s1 (stereo not drawn) | 48.08
CCn1c(Cn2cncn2)nnc1C1CCN(C2CCOCC2)CC1 | 50.32
COCCN1CCC(CNC(=O)C2(c3cc(C)cc(C)c3)CCC2)C1 (stereo not drawn) | -36.13

Compound | INHIBITION [%]
CCOCCN1CCN(Cc2cccc(C(=O)N(C)C)c2)CC1C (stereo not drawn) | 30.29
CCOC(=O)COC1CCN(C(C)=O)CC(=O)N(C)c2ccccc21 (stereo not drawn) | 19.99
COc1cc(COCC2CCN(Cc3ccccn3)CC2)cc(OC)c1 | 5.98
COCCc1noc(CN(C)C2CCCN(c3cccnn3)C2)n1 (stereo not drawn) | 1.07
COCCn1ccnc1C1CCCN(C(=O)CSc2nnc(C)o2)C1 (stereo not drawn) | -7.17
NC(=O)CSCC(=O)NCC1CCCC1 | 60.79
O=C(NCc1ccco1)[C@H]1C[C@@H]2CCN(c3cccc(F)c3)C[C@H]2O1 | 45.28
COc1cccc(CC(=O)N2CCCC2c2nc(C)c(F)c(O)n2)c1 (stereo not drawn) | 52.82
O=C(CN1CC(c2nc(C3CC3)no2)C1)N1CCOCC1 | 56.9
Cn1cc(CN2CC[C@H]3O[C@H](C(=O)NC4CC4)CC[C@H]32)c2ccccc21 | -18.7
O=C(NCCN1CCOC1=O)c1cc(-c2ccccc2)on1 | 9.85
COc1ccc(C(=O)C2CCCN(c3cc(OC)ncn3)C2)c(C)c1 (stereo not drawn) | 60
Cc1cccc(C(=O)N2C[C@@H](C)[C@@]3(CCN(c4ccsc4)C3=O)C2)n1 | 15.44
Cc1cccc(=O)n1CCC(=O)N1CCC2(CC1)OCCCC2O (stereo not drawn) | 62.96
Cc1nc(CN2CCC3(C2)CN(C(=O)c2conc2C)C3)cs1 | 3.95
COc1cccc(C(=O)N2CCN(C(=O)CCn3ccnc3)CC2)c1 | -14.71
CCOCCOC(C)C(=O)Nc1ccc2ccn(CCN(C)C)c2c1 (stereo not drawn) | 27.32
N#Cc1cccc(N2CCC3(CCC(=O)N(CC(N)=O)C3)CC2)n1 | -30.57
N#CC1(C(=O)N2CCCN(Cc3cscn3)CC2)CCCCC1 | 7.71
CC(=O)N1C[C@H]2CC[C@@H](C1)N(S(=O)(=O)c1ccc(C#N)cc1Cl)C2 | -0.38
